Results filed as inconclusive are left out. Activity calls are given as the source filed them. Calls come from the whole dose curve; as a rule, active = well fitted curve in the direction sought with a large enough effect in the repeat runs; inconclusive = weak or mixed curves; inactive = no such curve, though single readings can be large; an effect the other way counts as inactive or inconclusive.
Key:
[1] = qHTS RealTime-Glo MT Cell Viability Assay in HEK293 cells - 40 hour (AID 1224874); settings: RealTime-Glo luminescence; max response: stronger effect = lower value; note: nearly all actives have a fitted effect of over 50% in size
Summary of the method: (§1)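 HEK293 + NanoLuc + prosubstrate, 600 cells/well; 5 h, 37 C/5% CO2; compound 23 nL in DMSO by pintool; 37 C; luminescence read at 0, 8, 16, 24, 32 and 40 h time points.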

[2] = A CellTox Green Cytotoxicity Assay to monitor cytotoxicity in HEK293 cells - 24 hour (AID 1224875); note: series mostly up to about 77 µM; nearly all actives have a fitted effect of over 45% in size
Summary of the method: (§2)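 Tox21 screen in HEK293: membrane-impermeant cyanine dye fluoresces on binding dead-cell DNA; compound pinned 5 h post-seeding, plates held at 37 C, signal read repeatedly through 40 h.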

[3] = A CellTox Green Cytotoxicity Assay to monitor cytotoxicity in HepG2 cells - 16 hour (AID 1224876); note: nearly all actives have a fitted effect of over 45% in size
Summary of the method: (§3)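 Measurements at 0, 8, 16, 24, 32 and 40 h of treatment captured CellTox Green fluorescence in HepG2 cells that had been co-plated with reagent and preincubated 5 h at 37 C/5% CO2.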

[4] = qHTS RealTime-Glo MT Cell Viability Assay in HepG2 cells - 32 hour (AID 1224877); note: nearly all actives have a fitted effect of over 55% in size
Summary of the method: (§4)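 Cells + NanoLuc/prosubstrate dispensed (600 cells/well) → 5 h at 37 C/5% CO2 → compounds in DMSO transferred → 40 h incubation at 37 C, luminescence read at 0, 8, 16, 24, 32, 40 h.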

[5] = A CellTox Green Cytotoxicity Assay to monitor cytotoxicity in HepG2 cells - 24 hour (AID 1224878); note: nearly all actives have a fitted effect of over 45% in size
Summary of the method: as §3

[6] = A CellTox Green Cytotoxicity Assay to monitor cytotoxicity in HepG2 cells - 40 hour (AID 1224879); note: nearly all actives have a fitted effect of over 40% in size
Summary of the method: as §3

[7] = qHTS RealTime-Glo MT Cell Viability Assay in HEK293 cells - 0 hour (AID 1224880); note: top concentration of the series differs between compounds; nearly all actives have a fitted effect of over 45% in size
Summary of the method: as §1

[8] = A CellTox Green Cytotoxicity Assay to monitor cytotoxicity in HEK293 cells - 32 hour (AID 1224881); note: nearly all actives have a fitted effect of over 40% in size
Summary of the method: as §2

[9] = A CellTox Green Cytotoxicity Assay to monitor cytotoxicity in HepG2 cells - 0 hour (AID 1224882); note: nearly all actives have a fitted effect of over 35% in size
Summary of the method: as §3

[10] = A CellTox Green Cytotoxicity Assay to monitor cytotoxicity in HepG2 cells - 32 hour (AID 1224883); note: nearly all actives have a fitted effect of over 50% in size
Summary of the method: as §3

[11] = A CellTox Green Cytotoxicity Assay to monitor cytotoxicity in HEK293 cells - 8 hour (AID 1224884); note: nearly all actives have a fitted effect of over 35% in size
Summary of the method: as §2

[12] = qHTS RealTime-Glo MT Cell Viability Assay in HepG2 cells - 16 hour (AID 1224885); note: nearly all actives have a fitted effect of over 50% in size
Summary of the method: as §4

[13] = qHTS RealTime-Glo MT Cell Viability Assay in HEK293 cells - 24 hour (AID 1224886); note: top concentration of the series differs between compounds; nearly all actives have a fitted effect of over 50% in size
Summary of the method: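 Tox21 10K qHTS, HEK293, 600 cells/well, RealTime-Glo reagent co-dispensed with cells; 5 h preincubation, compound by pintool, 37 C, luminescence at 0–40 h.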

[14] = qHTS RealTime-Glo MT Cell Viability Assay in HEK293 cells - 8 hour (AID 1224887)
Summary of the method: as §1

[15] = A CellTox Green Cytotoxicity Assay to monitor cytotoxicity in HEK293 cells - 16 hour (AID 1224888); note: nearly all actives have a fitted effect of over 35% in size
Summary of the method: as §2

[16] = qHTS RealTime-Glo MT Cell Viability Assay in HepG2 cells - 0 hour (AID 1224889); note: nearly all actives have a fitted effect of over 50% in size
Summary of the method: as §4

[17] = A CellTox Green Cytotoxicity Assay to monitor cytotoxicity in HepG2 cells - 8 hour (AID 1224890); note: nearly all actives have a fitted effect of over 45% in size
Summary of the method: as §3

[18] = qHTS assay to identify small molecule antagonists of the estrogen receptor alpha (ER-alpha) signaling pathway using the BG1 cell line in the presence of 0.1 nM 17-beta-estradiol - cell viability counter screen (AID 1259241); note: nearly all actives have a fitted effect of over 40% in size
Summary of the method: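 Measures cytotoxicity alongside the ER-alpha antagonist readout: VM7Luc4E2 cells, charcoal-stripped serum, 0.1 nM 17beta-estradiol final, 22 hr compound incubation at 37C, CellTiter-Fluor fluorescence.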

[19] = qHTS assay to identify small molecule antagonists of the androgen receptor (AR) signaling pathway using the MDA cell line in the presence of 0.5 nM R1881 - cell viability counter screen (AID 1259242); note: nearly all actives have a fitted effect of over 45% in size
Summary of the method: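 Concentration-response screen of compounds for toxicity in MDA-kb2 reporter cells: 16 hr at 37C with 0.5 nM R1881, endpoint live-cell protease fluorescence measured in the reporter wells.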

[20] = biological target: Androgen receptor (Homo sapiens) (UniProt P10275); assay: qHTS assay to identify small molecule antagonists of the androgen receptor (AR) signaling pathway using the MDA cell line in the presence of 0.5 nM R1881 (AID 1259243); note: nearly all actives have a fitted effect of over 50% in size
Chain of Androgen receptor (Homo sapiens) (P10275 whole entry, looked up): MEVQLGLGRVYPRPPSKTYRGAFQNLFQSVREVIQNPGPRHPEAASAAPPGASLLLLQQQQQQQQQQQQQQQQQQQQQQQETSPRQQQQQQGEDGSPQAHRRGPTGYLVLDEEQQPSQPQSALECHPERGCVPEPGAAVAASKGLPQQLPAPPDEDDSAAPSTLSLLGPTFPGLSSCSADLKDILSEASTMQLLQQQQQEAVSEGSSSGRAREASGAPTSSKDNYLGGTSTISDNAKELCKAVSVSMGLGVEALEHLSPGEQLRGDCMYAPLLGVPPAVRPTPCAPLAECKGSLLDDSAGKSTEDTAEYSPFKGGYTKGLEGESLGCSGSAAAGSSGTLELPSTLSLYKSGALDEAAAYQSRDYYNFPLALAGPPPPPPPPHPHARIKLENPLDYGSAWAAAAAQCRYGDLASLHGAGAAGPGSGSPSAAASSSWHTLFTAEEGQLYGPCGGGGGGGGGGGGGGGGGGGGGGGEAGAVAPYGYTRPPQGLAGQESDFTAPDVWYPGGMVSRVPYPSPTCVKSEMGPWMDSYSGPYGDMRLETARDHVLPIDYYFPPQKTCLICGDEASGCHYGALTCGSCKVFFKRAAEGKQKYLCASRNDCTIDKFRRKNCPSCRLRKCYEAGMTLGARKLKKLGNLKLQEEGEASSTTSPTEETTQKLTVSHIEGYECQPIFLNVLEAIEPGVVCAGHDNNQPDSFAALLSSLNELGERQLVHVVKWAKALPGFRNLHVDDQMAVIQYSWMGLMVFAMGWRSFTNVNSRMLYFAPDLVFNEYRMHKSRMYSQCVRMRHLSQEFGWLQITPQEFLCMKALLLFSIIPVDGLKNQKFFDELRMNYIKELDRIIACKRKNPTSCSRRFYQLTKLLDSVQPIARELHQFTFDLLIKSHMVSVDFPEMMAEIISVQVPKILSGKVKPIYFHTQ
Summary of the method: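 With R1881 held at 0.5 nM (final), compound effects on MMTV-luciferase expression in MDA-kb2 cells were scored by luminescence after a 16 hr, 37C incubation.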
% is set by controls: 0 for no effect and ±100 for the full control effect.

Oc1ccc2c(c1)OCO2
inactive: max response [1] -2.1% | Potency [2] | Potency [3] | Potency [4] | Potency [5] | Potency [6] | Potency [7] | Potency [8] | Potency [9] | Potency [10] | Potency [11] | Potency [12] | Potency [13] | Potency [14] | Potency [15] | Potency [16] | Potency [17] | Potency [18] | Potency [19]

O=C(C(=O)c1ccc(Br)cc1)c1ccc(Br)cc1
inactive: max response [1] 0.201% | activity change [2] -0.496% [at 15.8 µM, stronger effect = higher value] | cytotoxicity increase [3] -6.44% [at 15.8 µM] | activity change, negative = cytotoxic [4] 2.16% [at 15.8 µM] | cytotoxicity [5] -10% [at 15.8 µM] | cytotoxicity increase [6] -10.2% [at 15.8 µM] | activity change, negative = cytotoxicity [7] -3.2% [at 15.8 µM] | cytotoxicity increase [8] -0.258% [at 15.8 µM] | cytotoxicity [9] -5.86% [at 15.8 µM] | cytotoxicity increase [10] -9.52% [at 15.8 µM] | cytotoxicity increase [11] 6.57% [at 15.8 µM] | activity change, negative = cytotoxic [12] -1.79% [at 15.8 µM] | activity change, negative = cytotoxicity [13] 5.88% [at 15.8 µM] | activity change, negative = cytotoxicity [14] 2.33% [at 15.8 µM] | activity change [15] 0.498% [at 15.8 µM, stronger effect = higher value] | activity change, negative = cytotoxicity [16] -3.46% [at 15.8 µM] | cytotoxicity increase [17] -4.98% [at 15.8 µM] | activity change, negative = cytotoxicity [18] -6.61% [at 19 µM] | viability change, negative = cytotoxic [19] -1.93% [at 19 µM] | activity, negative = inhibition [20] 66.2% [at 19 µM]

CC(C)NCC(O)c1cc(O)cc(O)c1 (centres undefined)
inactive: max response [1] 1.47% | Potency [2] | Potency [3] | Potency [4] | Potency [5] | Potency [6] | Potency [7] | Potency [8] | Potency [9] | Potency [10] | Potency [11] | Potency [12] | Potency [13] | Potency [14] | Potency [15] | Potency [16] | Potency [17] | Potency [19]

NC1CCN(c2nc3c(cc2F)c(=O)c(C(=O)O)cn3-c2ccc(F)cc2F)C1 (centres undefined)
inactive: max response [1] -1.98% | Potency [2] | Potency [3] | Potency [4] | Potency [5] | Potency [6] | Potency [7] | Potency [8] | Potency [9] | Potency [10] | Potency [12] | Potency [13] | Potency [14] | Potency [15] | Potency [16] | Potency [17] | Potency [18] | Potency [19]

CC(=O)OCCc1ccccc1
inactive: max response [1] 10.1% | Potency [2] | Potency [3] | Potency [4] | Potency [5] | Potency [6] | Potency [7] | Potency [8] | Potency [9] | Potency [10] | Potency [12] | Potency [13] | Potency [14] | Potency [15] | Potency [16] | Potency [17] | Potency [18] | Potency [19]

CCCCCOC(=O)COc1cc(N2C(=O)C3=C(CCCC3)C2=O)c(F)cc1Cl
inactive: max response [1] 4.37% | Potency [2] | Potency [3] | Potency [4] | Potency [5] | Potency [6] | Potency [7] | Potency [8] | Potency [9] | Potency [10] | Potency [12] | Potency [13] | Potency [14] | Potency [15] | Potency [16] | Potency [17] | Potency [18] | Potency [19]

O=c1[nH]cnc2ccccc12
inactive: max response [1] -7.9% | Potency [2] | Potency [3] | Potency [4] | Potency [5] | Potency [6] | Potency [7] | Potency [8] | Potency [9] | Potency [10] | Potency [12] | Potency [13] | Potency [14] | Potency [15] | Potency [16] | Potency [17] | Potency [18] | Potency [19]
